In PubChem BioAssay (NCATS):
Results filed as inconclusive are left out. Calls of active or inactive are those of the source. Calls follow the shape of the dose curve; as a rule, active = well fitted curve in the direction sought with a large enough effect; inconclusive = small, poorly fitted or top-dose-only effect, or another doubt; inactive = no such curve, though single readings can be large; an effect the other way counts as inactive or inconclusive.

Experiments:
[1] = NS1 protein of Zika virus - qHTS assay to identify small molecule inhibitors in human HEK 293 cells (AID 1347053); also: series mostly up to about 46 µM; nearly all actives have a fitted effect of over 55% in size
Outline: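 Following 20 h seeding, HEK 293 cells took compound, then 1 h later ZIKV MR766 (MOI = 0.5). Incubation ran 24 h at 37 C before TR-FRET detection of NS1; a drop in signal indicates inhibition.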

[2] = qHTS of pediatric cancer cell lines to identify multiple opportunities for drug repurposing: Primary screen for TC32 cells (AID 1347089); also: nearly all actives have a fitted effect of over 60% in size
Outline: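 Luminescent CellTiter-Glo read-out of metabolically active TC32 cells after 48 h compound exposure. Primary: MIPE 11-point, 0.78 nM–46 µM; NPC 8-point, 0.59 nM–46 µM. Confirmatory: 11-point dilutions.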

[3] = qHTS of pediatric cancer cell lines to identify multiple opportunities for drug repurposing: Primary screen for DAOY cells (AID 1347090); also: series mostly up to about 46 µM; nearly all actives have a fitted effect of over 55% in size
Outline: (§1)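 Viability measured as metabolically active cells via CellTiter-Glo luminescence following 48 hours of compound exposure, 11-point dilutions in confirmatory testing. 500-1,000 cells/well plated 5 hours before dosing; controls were DMSO and 2.3 µM bortezomib.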

[4] = qHTS of pediatric cancer cell lines to identify multiple opportunities for drug repurposing: Primary screen for SJ-GBM2 cells (AID 1347091)
Outline: as §1

[5] = qHTS of pediatric cancer cell lines to identify multiple opportunities for drug repurposing: Primary screen for A673 cells (AID 1347092); also: nearly all actives have a fitted effect of over 45% in size
Outline: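 A673 cells (500-1,000 cells/well in growth media) were pre-incubated 5 h at 37 degrees C, then exposed to compounds for 48 h. Viability was read as CellTiter-Glo luminescence; concentration-response curves came directly from the primary screen.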

[6] = qHTS of pediatric cancer cell lines to identify multiple opportunities for drug repurposing: Primary screen for SK-N-MC cells (AID 1347093); also: series mostly up to about 46 µM
Outline: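 Metabolically active cells were quantified by ATP-dependent luminescence (CellTiter-Glo, 15 min at room temperature) following 48 h treatment. Cells had been plated at 500-1,000 per well and settled for 5 h beforehand.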

[7] = qHTS of pediatric cancer cell lines to identify multiple opportunities for drug repurposing: Primary screen for NB-EBc1 cells (AID 1347095)
Outline: (§2)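 ATP-based luminescence (CellTiter-Glo) quantifies viability after a 48-hour exposure. Compounds are dosed across 8 or 11 final concentrations; DMSO and 2.3 µM bortezomib serve as controls.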

[8] = qHTS of pediatric cancer cell lines to identify multiple opportunities for drug repurposing: Primary screen for U-2 OS cells (AID 1347096); also: nearly all actives have a fitted effect of over 50% in size
Outline: (§3)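 Viability after 48 h compound treatment at 37C, 500-1,000 cells/well, read as ATP luminescence with CellTiter-Glo. Primary screens used 11-point (MIPE, 0.78 nM-46 µM) or 8-point (NPC, 0.59 nM-46 µM) final concentrations; follow-up screens used 11-point dilutions.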

[9] = qHTS of pediatric cancer cell lines to identify multiple opportunities for drug repurposing: Primary screen for Saos-2 cells (AID 1347097); also: nearly all actives have a fitted effect of over 40% in size
Outline: as §2

[10] = qHTS of pediatric cancer cell lines to identify multiple opportunities for drug repurposing: Primary screen for SK-N-SH cells (AID 1347098);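 also: DMSO served as neutral control and bortezomib at 2.3 µM as positive control; nearly all actives have a fitted effect of over 65% in size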
Outline: (§4)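 Cells (500-1,000/well) rested 5 h, then received compounds for 48 h; metabolically active cells were measured by CellTiter-Glo luminescence. Final concentrations spanned up to 46 µM (MIPE, 11-point) or 0.59 nM-46 µM (NPC, 8-point) in primary screens, 11-point in follow-ups.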

[11] = qHTS of pediatric cancer cell lines to identify multiple opportunities for drug repurposing: Primary screen for LAN-5 cells (AID 1347100)
Outline: as §3

[12] = qHTS of pediatric cancer cell lines to identify multiple opportunities for drug repurposing: Primary screen for BT-12 cells (AID 1347101); also: nearly all actives have a fitted effect of over 25% in size
Outline: as §4

[13] = qHTS of pediatric cancer cell lines to identify multiple opportunities for drug repurposing: Primary screen for Rh18 cells (AID 1347102); also: nearly all actives have a fitted effect of over 65% in size
Outline: as §3

[14] = qHTS of pediatric cancer cell lines to identify multiple opportunities for drug repurposing: Primary screen for OHS-50 cells (AID 1347103); also: nearly all actives have a fitted effect of over 40% in size
Outline: as §4

[15] = qHTS of pediatric cancer cell lines to identify multiple opportunities for drug repurposing: Primary screen for RD cells (AID 1347104); also: nearly all actives have a fitted effect of over 55% in size
Outline: as §2

[16] = qHTS of pediatric cancer cell lines to identify multiple opportunities for drug repurposing: Primary screen for MG 63 (6-TG R) cells (AID 1347105); also: nearly all actives have a fitted effect of over 50% in size
Outline: as §2

[17] = qHTS of pediatric cancer cell lines to identify multiple opportunities for drug repurposing: Primary screen for control Hh wild type fibroblast cells (AID 1347106);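 also: series mostly up to about 46 µM; a drop in luminescence marks cytotoxicity and a rise apparent proliferation; nearly all actives have a fitted effect of over 55% in size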
Outline: as §3

[18] = qHTS of pediatric cancer cell lines to identify multiple opportunities for drug repurposing: Primary screen for Rh30 cells (AID 1347107); also: series mostly up to about 46 µM; nearly all actives have a fitted effect of over 75% in size
Outline: as §3

[19] = qHTS of pediatric cancer cell lines to identify multiple opportunities for drug repurposing: Primary screen for NB1643 cells (AID 1347099); also: nearly all actives have a fitted effect of over 50% in size
Outline: as §2

[20] = qHTS of pediatric cancer cell lines to identify multiple opportunities for drug repurposing: Primary screen for BT-37 cells (AID 1347094); also: series mostly up to about 57 µM
Outline: as §2

Measured: Potency

CCOc1cc(NC(C)=O)ccc1C(=O)OC
not listed: [19] | [20]
inactive: all other assays above

CCCCCCCCCCC(CO)CCCCCCCC (stereo unspecified)
not listed: [13] | [16] | [20]
inactive: all other assays above

COc1ccccc1OCC(O)CO (stereo unspecified)
not listed: [20]
inactive: all other assays above

CN1CC(=O)NC1=N
not listed: [20]
inactive: all other assays above

CC(C(=O)O)c1ccc2c(c1)Cc1cccnc1O2 (stereo unspecified)
not listed: [7] | [9] | [19]
inactive: all other assays above

CN(C(=O)c1c(O)c2ccccc2n(C)c1=O)c1ccccc1
not listed: [12] | [20]
inactive: all other assays above

Cc1cccc(C)c1NC(=O)CC12CCCN1CCC2
not listed: [13] | [14] | [20]
inactive: all other assays above

Cc1onc(-c2ccccc2)c1-c1ccc(S(N)(=O)=O)cc1
not listed: [12] | [14] | [20]
inactive: all other assays above

CC(=O)Nc1cccc(O)c1
not listed: [9] | [14] | [20]
inactive: all other assays above

CC(=O)SC[C@@H](Cc1ccccc1)C(=O)NCC(=O)OCc1ccccc1
not listed: [6] | [12]
inactive: all other assays above

CC(=O)Oc1cccc(C)c1
not listed: [14] | [19] | [20]
inactive: all other assays above

CCCCCCCC(=O)OCC(COC(=O)CCCCCCC)OC(=O)CCCCCCC
not listed: [6] | [12] | [19]
inactive: all other assays above

CCc1cccc(CC)c1NC(=O)CN(CC(=O)O)CC(=O)O
not listed: [20]
inactive: all other assays above

CCN(CC)CC1CCCCN1CC(=O)N1c2ccccc2C(=O)Nc2cccnc21 (stereo unspecified)
not listed: [14] | [20]
inactive: all other assays above

CN1CCN(C(=O)C2CCCCC2)CC1
not listed: [13] | [20]
inactive: all other assays above
